Test results as given in publication PMC7819943, “Rice protein-binding microarrays: a tool to detect cis-acting elements near promoter regions in rice”.
The full ranking holds about 68,000 sequences; the median of “fluorescence intensity (a.u.)” is about 9,100, and the highest 2% start at about 16,000. The sample holds the highest values, similar sequences and a random draw of the others, so the mix is not that of the screen.

What follows are sequences tested against OsWRKY34 (Oryza sativa, UniProt Q0JBA9 1-250) (assay: protein-binding microarray (RPBM); PBS, 2% BSA, 51.3 ng/ul salmon testes DNA, 50 uM zinc acetate, 200 nM TF, 25 C, 1 h; high values mean tight binding). Details: protein: recombinant; tags: N-terminal polyhistidine and DsRed monomer fusion (pET32a); label: CyDye5-dUTP incorporated in the synthesized complementary strand; 3' TTTTT single-stranded linker to array surface; dsDNA, one strand shown.
Method in brief: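 In PBS with 2% BSA, salmon testes DNA and 50 µM zinc acetate, 200 nM protein was incubated on a custom Agilent array at 25 °C for 1 h and then washed off. The array had been made double-stranded by primer extension with Cy5-dUTP and blocked with 2% BSA. The proteins were transcription factors fused N-terminally to polyhistidine and DsRed, expressed in E. coli BL21-CodonPlus and purified on Ni–NTA. The binding signal is per-feature fluorescence intensity (arbitrary units) from an Axon 4000B scanner.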

Sequence of OsWRKY34 (Q0JBA9 entry or part of it): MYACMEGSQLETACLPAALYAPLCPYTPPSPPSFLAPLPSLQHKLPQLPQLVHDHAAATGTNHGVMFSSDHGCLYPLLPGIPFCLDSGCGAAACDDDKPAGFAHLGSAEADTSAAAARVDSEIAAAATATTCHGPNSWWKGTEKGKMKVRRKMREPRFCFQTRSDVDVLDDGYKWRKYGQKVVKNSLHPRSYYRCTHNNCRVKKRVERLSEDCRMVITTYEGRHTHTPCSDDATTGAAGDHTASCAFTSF

Sequence | binding signal
CACCTCGCGCCGCGCCCCATCCTTATCGTCATGACACGCCCGGAGTCACCTAGTGCAG | 8810 fluorescence intensity (a.u.)
TTTTCCAAACTTCCAACTTTCTATCACATCAAACCTTTCACGGAGTCACCTAGTGCAG | 8100 fluorescence intensity (a.u.)
GCGGTGGTGGTGGGCTTAGTGGAGGCGGAGGCGGCTGAGGCGGAGTCACCTAGTGCAG | 17400 fluorescence intensity (a.u.)
CCGGAGAGGCGGTGGTGTTTGGATCGGGAGGGGAGAGATGCGGAGTCACCTAGTGCAG | 11500 fluorescence intensity (a.u.)
CGATTTCGACCAATCTAGCCGCTATGTGCACTCCTTTTCCCGGAGTCACCTAGTGCAG | 12100 fluorescence intensity (a.u.)
ATACCACCTTATATACTTTGCCAAAACCACCTTTTCCAAGCGGAGTCACCTAGTGCAG | 9040 fluorescence intensity (a.u.)
TGCGGGATGGCTGGTTGGTGTGCGTGTGCTTCGGTGCGTTCGGAGTCACCTAGTGCAG | 10400 fluorescence intensity (a.u.)
CGCGGGTGGTCTGGTCTCTCTCTCGTATCGTATCGTATCACGGAGTCACCTAGTGCAG | 16700 fluorescence intensity (a.u.)
AGGGGTGGATGCGCGTGGGCTGGTGGTGGTGGTGGGGATGCGGAGTCACCTAGTGCAG | 19100 fluorescence intensity (a.u.)
CTGATGTCTGAACGACTGTACCCGACGTTGTTGATTGCTTCGGAGTCACCTAGTGCAG | 9820 fluorescence intensity (a.u.)
TATGCCTATCTGAATTGGTTACTGTTCGTTTTTCCACTTACGGAGTCACCTAGTGCAG | 10800 fluorescence intensity (a.u.)
GCCAGTTAGGGACCTAGGGACTTGGGTTGGGCGGGAACTTCGGAGTCACCTAGTGCAG | 14100 fluorescence intensity (a.u.)
GGGGAGGGAGCCGGGCGGGATTCAGCCATGAGGAGGAGGGCGGAGTCACCTAGTGCAG | 9050 fluorescence intensity (a.u.)
CTCTATATAAGCCCCACAATGCCCACCACCAGCTTGTCACCGGAGTCACCTAGTGCAG | 8230 fluorescence intensity (a.u.)
GGCGGCGGCGGAGGAGGAGGAGGGGAGGGGAGCACGAGCGCGGAGTCACCTAGTGCAG | 17400 fluorescence intensity (a.u.)
TTATCAATATCTCTCTCTCGGCGCGTATAGCCGTCGCGCGCGGAGTCACCTAGTGCAG | 8690 fluorescence intensity (a.u.)
CTAGATTTTTTGGTGACATTTTTTAGTTGGTGTGCACGTGCGGAGTCACCTAGTGCAG | 10200 fluorescence intensity (a.u.)
GGTTTGGGGTGGTTTATTGTACAATAAAGATAAAGTTACCCGGAGTCACCTAGTGCAG | 19000 fluorescence intensity (a.u.)
AGGAGGGGAGGCGCGGCGGAGGAGAAGAGGTGGGGATGGACGGAGTCACCTAGTGCAG | 10000 fluorescence intensity (a.u.)
TTTGGGGATTTCTTTCTTATTTTTCTTTCCCTTTTTTTCCCGGAGTCACCTAGTGCAG | 10900 fluorescence intensity (a.u.)
TTAGTTTTGTTAGATCGTCGATTTTGATTAGTGCGTTTGACGGAGTCACCTAGTGCAG | 9190 fluorescence intensity (a.u.)

Sequence | binding signal
GTGGGAGGGAGGGCGGCGAGCTGCGCGGCGAACCTCGAGCCGGAGTCACCTAGTGCAG | 8120 fluorescence intensity (a.u.)
GAAAATATCTGAAAGATACCGTTTGTCGTACTCCTTTTCTCGGAGTCACCTAGTGCAG | 9000 fluorescence intensity (a.u.)
GGGGTTTTTCTTATGTTAGTATATGTGTGGGATGTGTGAACGGAGTCACCTAGTGCAG | 16800 fluorescence intensity (a.u.)
TTTCATTTCACTCGCTGGCATTTCATCTCCTTGACCTATCCGGAGTCACCTAGTGCAG | 9400 fluorescence intensity (a.u.)
GCGCGCGTCCCGTCACGTCTTTTCTCCTCGCCTATATGCCCGGAGTCACCTAGTGCAG | 9050 fluorescence intensity (a.u.)
CTCCTCTTTGTGTGTAGACTGAAAAGGTGGAAAGTTTACCCGGAGTCACCTAGTGCAG | 9750 fluorescence intensity (a.u.)
TCCTCTTCTTCTTCTTCTTCTTCTCGTGGGTGCAAGAAGCCGGAGTCACCTAGTGCAG | 8380 fluorescence intensity (a.u.)
TTCGTGTTTTGCTGGAGTTGGAGTTGCTGCATTGGGTTTACGGAGTCACCTAGTGCAG | 10700 fluorescence intensity (a.u.)
CCATCGTTTCTCCCCGACGCCCTCGCCATCCTCCTCGCCACGGAGTCACCTAGTGCAG | 10500 fluorescence intensity (a.u.)
TCGTTCCTTCCTGTTGTTTCCTTTTCTTTTCCTTTATTTTCGGAGTCACCTAGTGCAG | 8070 fluorescence intensity (a.u.)
TGTACTTCAAAAATTTACTTTACCGTGTGTTTTATTTTTTCGGAGTCACCTAGTGCAG | 9650 fluorescence intensity (a.u.)
AGTTTTTGCTTGTAACGTTTCACCACTCGTCTTATTCAAACGGAGTCACCTAGTGCAG | 8340 fluorescence intensity (a.u.)
TTTTTGTTTTTTAATTGTGGAGTTTGGGAGGAGGAGGGGACGGAGTCACCTAGTGCAG | 9870 fluorescence intensity (a.u.)
TCCAGTTTTGGTCTGGGTGATGTGTCATGTTCTGATTGGCCGGAGTCACCTAGTGCAG | 8180 fluorescence intensity (a.u.)
CTTGTACATCTGTCTTGCTAGAGTCTTTCACAAGATTACACGGAGTCACCTAGTGCAG | 8080 fluorescence intensity (a.u.)
CTTACTCTCTCCGTCTCTAAATATTTGACGCCGTTGACTTCGGAGTCACCTAGTGCAG | 12900 fluorescence intensity (a.u.)
TCCTGTGCCTCTCTCATGGTGTGGGTGTCTGTGTCTTTGACGGAGTCACCTAGTGCAG | 9040 fluorescence intensity (a.u.)
CCCTCCGTTTCAAAATGTTTGATACCGTTGACTTTTTAGCCGGAGTCACCTAGTGCAG | 21200 fluorescence intensity (a.u.)
CCGGTGATGTTTTTATTTTTCTTCCGGTTCTTTTTCTCAACGGAGTCACCTAGTGCAG | 12300 fluorescence intensity (a.u.)
TATACTTGTTGGCTGCTGCTTTGTGTGTGGTGTGTTGTTTCGGAGTCACCTAGTGCAG | 10400 fluorescence intensity (a.u.)
ACGCTGTTGTAATTCCAGATGTTGGTCAGTAGTCATTACTCGGAGTCACCTAGTGCAG | 10700 fluorescence intensity (a.u.)

Sequence | binding signal
CGTTTGGCCAAGTATATGACGCCCTAACTTATAAGTTGACCGGAGTCACCTAGTGCAG | 8420 fluorescence intensity (a.u.)
AGAAGGGAAGGGGAGGGGAGGGCGGGACGCCGGCCGGAGCCGGAGTCACCTAGTGCAG | 10200 fluorescence intensity (a.u.)
TCTGGTTCCATTTTCCACGCACAGGAGAGTGATTACTTTTCGGAGTCACCTAGTGCAG | 11200 fluorescence intensity (a.u.)
TTGGTCTCTCCTCGTCGCTGGGGTTCTTTGTTCTTGTAGTCGGAGTCACCTAGTGCAG | 10000 fluorescence intensity (a.u.)
CGGTTTGGGCTCTTTTGGCTGTTCCATGGCGACGAGGCGCCGGAGTCACCTAGTGCAG | 8320 fluorescence intensity (a.u.)
GAATTGATCTCATGCATGCCAACCCTTCTAGCAATCTATCCGGAGTCACCTAGTGCAG | 9310 fluorescence intensity (a.u.)
TCTCGGGCCGAAACGGTCAACGCGTTTACCGGTGGCATAACGGAGTCACCTAGTGCAG | 17500 fluorescence intensity (a.u.)
AGGCAACACATACAATGTATCACCTCTAACACACAAATACCGGAGTCACCTAGTGCAG | 8410 fluorescence intensity (a.u.)
CTCCTGACTCCTCCTCGGTTCCTCTTCCTCTCGAGCCCTTCGGAGTCACCTAGTGCAG | 9950 fluorescence intensity (a.u.)
GTACTGGCTTGGCTGGGTCGGGCTCGGGCTGGGCCATGAACGGAGTCACCTAGTGCAG | 8340 fluorescence intensity (a.u.)
TATTAGTGGTATATATCCCTATCAGTCATTCTGCTTGCTTCGGAGTCACCTAGTGCAG | 9260 fluorescence intensity (a.u.)
ACTTTTTAAATATGTTTGACCGTTCGTCTTATTCAAAAACCGGAGTCACCTAGTGCAG | 9990 fluorescence intensity (a.u.)
GCCCTCGTCGTCGTCCGACCACCCGATCCCGACGAGAACCCGGAGTCACCTAGTGCAG | 8690 fluorescence intensity (a.u.)
GCGTGCTAAACCCTTGTGATCCGTGTATTTAACCACCTTCCGGAGTCACCTAGTGCAG | 11700 fluorescence intensity (a.u.)
GTGCCTAACAATCTGCTGCTTTTTACCCGCCAAGTATCTTCGGAGTCACCTAGTGCAG | 8180 fluorescence intensity (a.u.)
TTCTACAGGAGTATCATCATCTTTGTGTTCTGGCTCCTGTCGGAGTCACCTAGTGCAG | 9040 fluorescence intensity (a.u.)
ACGGGGATGACTCCGATGACTCTCCTGGCCTCGCCGCCTCCGGAGTCACCTAGTGCAG | 8120 fluorescence intensity (a.u.)
CGTGGCCCATCTCCAATTCTCCAGTTGCTTCCTTTTCGTTCGGAGTCACCTAGTGCAG | 12600 fluorescence intensity (a.u.)
CGTTGAGTTGGTTTAGGGGTGGACTGATTTGCCTTTGCCCCGGAGTCACCTAGTGCAG | 12900 fluorescence intensity (a.u.)
AATACATTTTACCTCGATTGTTATTAGCATATTTTTTTTGCGGAGTCACCTAGTGCAG | 8890 fluorescence intensity (a.u.)
GCTGTTTCCTGGAGGTTCCATCCATGCTATCCTGTGCTCGCGGAGTCACCTAGTGCAG | 8470 fluorescence intensity (a.u.)

Sequence | binding signal
GTAGATGTAGTAGCTAGCTTTTGTTAATTTCAACGTTCCACGGAGTCACCTAGTGCAG | 8380 fluorescence intensity (a.u.)
GATTTGGTCTGGTTTGGTTGGAGGTTAGCTCGCCTCTGATCGGAGTCACCTAGTGCAG | 19400 fluorescence intensity (a.u.)
GGGGAGGAGGAGGAGGAGGGTAGGGATGGGGAAGAGGAGTCGGAGTCACCTAGTGCAG | 8020 fluorescence intensity (a.u.)
TTTTGGTGGGTGGGTTTGGGACGTTGGATTGGTGGTGGACCGGAGTCACCTAGTGCAG | 12600 fluorescence intensity (a.u.)
TTGGCGGTGGAGGCGGTGGTGGCTTTGGAGGAGACGGTGGCGGAGTCACCTAGTGCAG | 8650 fluorescence intensity (a.u.)
GCTCTATCTTTACTCGCCATTTAATCGTTGCCTCGCGCTCCGGAGTCACCTAGTGCAG | 16900 fluorescence intensity (a.u.)
GTTCTTCGTTAATACGGTGCTTTCATTATTTTGTTTTCCCCGGAGTCACCTAGTGCAG | 16600 fluorescence intensity (a.u.)
TGAGAAGCACCGCTCTCTCCTGCACCCGTCTCACGTGCACCGGAGTCACCTAGTGCAG | 8300 fluorescence intensity (a.u.)
TTTTGAGTGCTTTTATTTCTTTATTTCTTTATTTCTTTATCGGAGTCACCTAGTGCAG | 9320 fluorescence intensity (a.u.)
TTTGACGCCGTTGACTTTTTTAAACATGCTTGATCATTCACGGAGTCACCTAGTGCAG | 13700 fluorescence intensity (a.u.)
ACCTCTTCCTCGACGCCGCCGCCGACCACCACCCCGCCGGCGGAGTCACCTAGTGCAG | 8670 fluorescence intensity (a.u.)
ATTCTCAAAATCGAATTTGTTTTTATATTTCCCTTACTGTCGGAGTCACCTAGTGCAG | 14700 fluorescence intensity (a.u.)
GGCGGGGCGGATCCGAGGGGCGAAGTGGGTCGGGCGGCGGCGGAGTCACCTAGTGCAG | 9480 fluorescence intensity (a.u.)
TGGTTTGCATCTCTTCTTGCTCTTTGGAGGATTTACTACTCGGAGTCACCTAGTGCAG | 9510 fluorescence intensity (a.u.)
ACGCGCCGCAACGCAACTTCCATGGACGCATCTGGACCACCGGAGTCACCTAGTGCAG | 8130 fluorescence intensity (a.u.)
GGGTGAGTGTGTGTTGTGCGTTGTGAGTGTGTATGTGTTTCGGAGTCACCTAGTGCAG | 17200 fluorescence intensity (a.u.)
AACTCTAATTTACTGTTGGTTGGTGCAATATCAGATGGATCGGAGTCACCTAGTGCAG | 8900 fluorescence intensity (a.u.)
TGAAGAGGTGAGTGTTTTAGGGTTTTGGTTGGGGTTTTGACGGAGTCACCTAGTGCAG | 14600 fluorescence intensity (a.u.)
ATAATATATAATCAAACAAAAAAATGGACTATAATCTCTCCGGAGTCACCTAGTGCAG | 64400 fluorescence intensity (a.u.)
GAAGAGGAGGAGGAGGAGGAGGAGGAGGAGGGGATCAATGCGGAGTCACCTAGTGCAG | 8350 fluorescence intensity (a.u.)
GTTAAATTCGAGGGGTTTCTTGTAATTTCGGGGTGGATAACGGAGTCACCTAGTGCAG | 16500 fluorescence intensity (a.u.)
